Key:
[1] = tested on: Botulinum neurotoxin type F light chain protease (Clostridium botulinum); test: Botulinum neurotoxin type F light chain protease inhibition, multiplex microsphere flow cytometry, validation set (AID 588459); settings: multiplex microsphere protease substrate cleavage assay, at 10 µM, stronger effect = higher value
[2] = target: Botulinum neurotoxin type A (Clostridium botulinum) (UniProt P0DPI0); test: BoNT/A light chain protease inhibitors, biochemical, multiplex microsphere flow cytometry, validation set (AID 588460); settings: at 10 µM, stronger effect = higher value
[3] = target: Lethal factor (Bacillus anthracis) (UniProt P15917); test: Lethal factor protease inhibitors, Bacillus anthracis, multiplex microsphere cleavage assay, validation set (AID 588461); settings: flow cytometry, at 10 µM, stronger effect = higher value

Measured: inhibition

Cc1ccc2c(c1)C(O)(C1COC(C)(C)CC1=O)C(=O)N2C (centres undefined)
inactive: [1] -1.1% | [2] 1.7% | [3] -0.8%

O=C(N/C(=C/C=C\c1ccccc1)C(=O)N1CCOCC1)c1ccc(Br)cc1
inactive: [1] 3.8% | [2] 0.6% | [3] -3.6%

COc1ccc(CC(=O)NCC2(c3ccc(OC)c(OC)c3)CCOCC2)cc1
inactive: [1] 3.5% | [2] -0.9% | [3] -1.6%

COc1cc(NS(=O)(=O)c2ccc(N)cc2)nc(OC)n1
inactive: [1] 1.2% | [2] 1.1% | [3] 0.1%

CC(C)OC(=O)CC12CN3CN(C1)CC(CC(=O)OC(C)C)(C3)C2=O
inactive: [1] 1.8% | [2] -0.4% | [3] 6.1%

CCCCOc1ccc(CC(=O)NO)cc1
inactive: [1] -1.6% | [2] -0.2% | [3] 0.6%

COc1ccc(CNC(=O)N[C@H](C(=O)O)C(C)C)cc1OC
inactive: [1] -0.7% | [2] -1.2% | [3] -8.3%

CCOc1cc(C)cc2oc(=O)cc(-c3ccccc3)c12
inactive: [1] -2.2% | [2] -0.6% | [3] -4.4%

C[C@]12CC[C@@H]3c4ccc(O)cc4CC[C@H]3[C@@H]1CC[C@@H]2O
inactive: [1] 3.3% | [2] 1.1% | [3] -1.3%

Cn1cc(CN2CCN(CCO)CC2)c(-c2ccc(Oc3ccccc3)cc2)n1
inactive: [1] 2.6% | [2] 0.5% | [3] -1.5%

Cc1ccc(P(=O)(CSC(=N)N)c2ccc(C)cc2)cc1
inactive: [1] -1.3% | [2] -0.5% | [3] -7.5%

Clc1ccc(Cn2c(CN3CCCC3)nc3ccccc32)cc1
inactive: [1] -2.6% | [2] -1% | [3] -0.3%

O=C(Nc1cccc(C(=O)O)c1)/C(=C\c1ccccc1)NC(=O)c1ccccc1
inactive: [1] 1.8% | [2] 0.3% | [3] -0.8%

C[C@]12CC[C@@H]3c4ccc(O)cc4CC[C@H]3[C@@H]1CC[C@@H]2OC(=O)CCC(=O)O
inactive: [1] -0.1% | [2] -0.4% | [3] -10%

CC[N+](C)(CC)CCOC(=O)C(O)(c1ccccc1)C1CCCCC1 (centres undefined)
inactive: [1] 4.8% | [2] 1.4% | [3] -1.1%

CC(C)(C)C(=O)NCCCNc1ccc([N+](=O)[O-])cc1
inactive: [1] -0.6% | [2] -0.3% | [3] 3.3%

Cc1nnc(NS(=O)(=O)c2ccc(N)cc2)s1
inactive: [1] 2.8% | [2] -1.1% | [3] -2.8%

CCCC(CCC)C(=O)OC1C[C@H]2CC[C@@H](C1)[N+]2(C)C (some centres undefined)
inactive: [1] -1.1% | [2] 1% | [3] 2.3%

CN(C)c1ccc(CNCCC(Cc2ccccc2)c2ccco2)cc1 (centres undefined)
inactive: [1] -4.5% | [2] -0.8% | [3] -8.8%

Cc1cc(C)cc(Nc2nc3c([nH]2)c(=O)n(C)c(=O)n3C)c1
inactive: [1] -0.8% | [2] 0.5% | [3] 4.9%

CC(=O)Oc1ccc(C2OC(=O)c3ccccc3N2C(C)=O)cc1 (centres undefined)
inactive: [1] 2% | [2] 0.3% | [3] 3.3%

COc1ccc(/C=C2\CC/C(=C\c3ccc(OC)c(OC)c3)C2=O)cc1OC
inactive: [1] 1.7% | [2] 0.1% | [3] -5.9%

O=C(CCC(=O)c1cccs1)c1cccs1
inactive: [1] 3.2% | [2] -1.4% | [3] -3.3%

C[C@H](NC(=O)C1(c2ccccc2)CCN(C(=O)[C@H]2CSCN2C(=O)OC(C)(C)C)CC1)C(=O)O
inactive: [1] -0.9% | [2] -2% | [3] -10.5%

C[C@H]1C[C@@H]2[C@H]([C@@H](O)C[C@@]3(C)[C@H]2CC[C@]3(O)C(=O)CO)[C@@]2(C)C=CC(=O)C=C12
inactive: [1] -2.2% | [2] 0.7% | [3] -0.7%

CC(C)Oc1ccc2c(=O)c(-c3ccccc3)coc2c1
inactive: [1] 4.4% | [2] 1.4% | [3] 6.8%

CC(COc1ccccc1)NC(C)C(O)c1ccc(O)cc1 (centres undefined)
inactive: [1] -1.7% | [2] 0.2% | [3] 0.2%

Nc1ccn([C@@H]2O[C@H](CO)[C@@H](O)[C@@H]2O)c(=O)n1
inactive: [1] -1.4% | [2] -0.7% | [3] -1.8%

Reference: PubChem BioAssay
